Reference: PubChem BioAssay AID588352 (The Scripps Research Institute Molecular Screening Center, 2011)
About 620 (0.17%) of roughly 360,000 compounds were called active. Many of the other results were omitted from the sample, so actives are more common in it than they were. Unmarked numbers belong to inactive results.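 How the source made its calls: active means inhibition above a per-campaign cutoff, the mean of all compounds plus 3 SD (cut at about 60% in these data); inactive means the rest.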

The compounds below were run against Nuclear receptor coactivator 3 (Homo sapiens) (UniProt Q9Y6Q9) (assay: SRC3 coactivator transcriptional activity inhibitors, primary screen, cell-based, luminescence (AID 588352;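 further: 0% = DMSO-treated cells and 100% = gossypol-treated cells at 36 µM; higher means less SRC3-driven luciferase light from the GAL4 reporter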)). Details: HEK293 GAL4-SRC3 luciferase reporter, at 3.6 µM, active compounds read high.
Nuclear receptor coactivator 3 (Homo sapiens), sequence (Q9Y6Q9 whole entry, looked up, the tested form may be a part): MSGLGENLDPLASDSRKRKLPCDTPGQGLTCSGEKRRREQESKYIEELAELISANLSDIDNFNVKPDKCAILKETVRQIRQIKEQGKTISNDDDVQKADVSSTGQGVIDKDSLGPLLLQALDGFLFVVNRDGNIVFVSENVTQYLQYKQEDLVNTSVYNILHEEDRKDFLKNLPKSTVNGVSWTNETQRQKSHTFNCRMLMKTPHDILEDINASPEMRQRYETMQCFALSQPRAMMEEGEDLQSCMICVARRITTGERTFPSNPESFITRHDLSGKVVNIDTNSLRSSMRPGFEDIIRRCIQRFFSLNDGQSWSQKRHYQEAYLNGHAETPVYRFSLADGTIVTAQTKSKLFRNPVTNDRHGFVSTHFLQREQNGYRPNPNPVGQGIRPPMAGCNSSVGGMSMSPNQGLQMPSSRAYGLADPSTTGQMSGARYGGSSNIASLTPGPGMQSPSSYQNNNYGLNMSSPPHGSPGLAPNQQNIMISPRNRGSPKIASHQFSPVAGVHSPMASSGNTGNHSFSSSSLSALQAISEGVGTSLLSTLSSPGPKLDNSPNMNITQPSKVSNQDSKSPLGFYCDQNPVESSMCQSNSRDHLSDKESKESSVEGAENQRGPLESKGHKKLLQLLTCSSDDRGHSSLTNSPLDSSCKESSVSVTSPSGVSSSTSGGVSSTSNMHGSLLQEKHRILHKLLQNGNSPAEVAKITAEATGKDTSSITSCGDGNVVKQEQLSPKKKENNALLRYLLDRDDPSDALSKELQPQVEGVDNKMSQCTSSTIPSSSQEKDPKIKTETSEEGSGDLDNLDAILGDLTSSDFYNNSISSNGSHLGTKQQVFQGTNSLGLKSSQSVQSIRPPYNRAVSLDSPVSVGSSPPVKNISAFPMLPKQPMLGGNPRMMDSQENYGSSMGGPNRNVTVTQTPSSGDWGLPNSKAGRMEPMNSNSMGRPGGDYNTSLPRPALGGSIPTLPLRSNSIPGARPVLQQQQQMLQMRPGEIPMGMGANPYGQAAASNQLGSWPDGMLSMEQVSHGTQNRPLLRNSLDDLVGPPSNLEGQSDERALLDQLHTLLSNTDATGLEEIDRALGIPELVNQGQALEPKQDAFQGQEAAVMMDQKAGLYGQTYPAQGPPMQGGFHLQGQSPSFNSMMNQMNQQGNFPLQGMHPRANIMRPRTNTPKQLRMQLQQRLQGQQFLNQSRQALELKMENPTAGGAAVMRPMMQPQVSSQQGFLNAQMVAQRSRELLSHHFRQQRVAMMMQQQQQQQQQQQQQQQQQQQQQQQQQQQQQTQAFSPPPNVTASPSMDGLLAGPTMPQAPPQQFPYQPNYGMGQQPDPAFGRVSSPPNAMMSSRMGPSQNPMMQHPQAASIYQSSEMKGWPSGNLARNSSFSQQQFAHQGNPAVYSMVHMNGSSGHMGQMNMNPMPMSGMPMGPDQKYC

SMILES | inhibition
CC(C)[C@@H](C(=O)OCC(=O)c1ccc2c(c1)NC(=O)CO2)N1C(=O)c2ccccc2C1=O | -6.83%
COc1ccc(C(=O)Nc2ccccc2C(=O)N/N=C/c2ccc(O)c(OC)c2)cc1 | 69.8% (active)
COc1ccc(OCCCCN2CCC(C)CC2)cc1 | -47.3%
O=C(NN=Cc1ccccc1O)NN=Cc1ccccc1O | 64.5% (active)
O=C(CC(O)(C(F)(F)F)C(F)(F)F)Nc1ccc(Cl)c(Cl)c1 | 80% (active)
N#C/C(=C(\O)CCl)c1nnc2n1CCCCC2 | 9.47%
C=CCSc1nnc(Cn2c(=O)sc3ccccc32)n1C | 5.67%
C=CCn1c(C)cc(C2=NNC(=NCC)SC2)c1C | 86% (active)
O=C(CCNS(=O)(=O)c1ccccc1)NCCSc1ccc(Br)cc1 | -5.67%
CC1(C(=O)NS(=O)(=O)c2ccc(C#N)cc2)CCN1C(=O)c1ccc(C2CCCCC2)cc1 (stereo not drawn) | 8.43%
COc1ccc(Cl)cc1NC(=O)C(C)N1CCc2ccccc21 (stereo not drawn) | -3.25%
COc1cc(NC(=S)N2CCCC(C)C2)cc(OC)c1OC (stereo not drawn) | 8.3%
CCN(CC)S(=O)(=O)N1CCC(C(=O)NC(C)CCc2ccccc2)CC1 (stereo not drawn) | 15.5%
CN(Cc1cccs1)C(=O)CN1C(=O)c2ccccc2S1(=O)=O | -22.1%
CC(=O)Nc1ccc(-c2ccnc3c2CC(C(=O)NC(C)C)O3)cc1 (stereo not drawn) | 10.3%
CCC(O)C1CCN(Cc2cn(-c3ccc(OC)cc3)nc2-c2cccc(F)c2)CC1 (stereo not drawn) | 14%
CC(NC(=O)CCCC1CCCCC1)c1ccc(S(N)(=O)=O)cc1 (stereo not drawn) | 4.7%
COc1cc(OC)cc(-c2c(-c3ccc(F)cc3)c3cc(-c4ccc5cc[nH]c5c4)ccc3n2C)c1 | 7.21%
O=C(O)CCC(=O)Nc1ccc(OCC2CCCO2)cc1 (stereo not drawn) | 4.7%
CN(c1ccc2nc3ccccc3c(=O)n2n1)C1CCCCC1 | 73.1% (active)

SMILES | inhibition
Cc1cccc(N2C(=O)SC(SC(=Nc3ccccc3)Nc3ccccc3)C2=O)c1 (stereo not drawn) | -7.91%
CC/C(C)=N/Nc1nc2sc3c(c2c(=O)[nH]1)CC(C)(C)OC3 | -4.5%
CCc1ccc(Oc2nc([N+](=O)[O-])nn2C)cc1 | 12.1%
C=CCOc1ccccc1/C=N/NC(=O)Cc1ccccc1 | -4.16%
O=C1c2ccncc2C(=O)N1C1CCCCC1 | -19.6%
OCCCNc1nccc(-c2cc(Nc3cccc(Cl)c3)ncn2)n1 | 90.9% (active)
Cc1ccc(NC(=O)CCC(=O)N/N=C/c2ccco2)c(C)c1 | 16.4%
COC(=O)c1ccc(NC(=O)CSc2nc(N)c(NC(=O)c3ccc(Br)o3)c(=O)[nH]2)cc1 | 11.5%
Cc1cccc(N2CCN(C(=O)COCc3cc(-c4ccc5c(c4)OCO5)on3)CC2)c1C | -10.1%
COc1cccc(/C=C(/CC(=O)Nc2ccc(N3CCOCC3)cc2)c2nc3ccccc3s2)c1 | 7.57%
O=C(O)c1ccccc1C(=O)NC1=NN(c2ccccc2)CC1 | 3.76%
COC(=O)Cc1[nH]n(-c2nc3ccccc3s2)c(=O)c1C(C)=Nc1ccc(OC)cc1 | 86.7% (active)
COc1ccc(N(C(=O)c2snc(C(N)=O)c2N)C(C(=O)NC2CCCC2)c2ccco2)cc1OC (stereo not drawn) | -3.31%
COc1ccc(CNC(=O)COC(=O)C2=Cc3ccccc3OC2)cc1 | -19.6%
COc1ccc(OC)c(NC(=O)CN(C)CCOc2ccc(Br)cc2)c1 | 4.03%
CC1CCCCC1NC(=O)c1cc(=O)[nH]c2ccccc12 (stereo not drawn) | 9.65%
CCn1c(/C=N/NC(=O)c2ccc(OC)cc2)nc2ccccc21 | 15.7%
COc1cc(NC(=O)C2=C(C)OCCS2)c(Cl)cc1C(=O)NCCCN1CCCC(C)C1 (stereo not drawn) | -22.7%
O=S1(=O)CCC(NC(=S)SCc2ccccc2Br)C1 (stereo not drawn) | 8%
Clc1cccc(Cl)c1Cn1nnc(-c2cccs2)n1 | -55.9%

SMILES | inhibition
COc1cccc(OCc2cc(/C=N/NC(=O)c3nc(Cl)c(Cl)c(N)c3Cl)ccc2OC)c1 | -12.8%
CN(C)c1ccc(NC(=O)c2ccncc2)c2ccccc12 | 1.55%
O=C(CN1CCN(c2ncccn2)CC1)Nc1ccccc1C(F)(F)F | 17.7%
Cc1nc2ccccc2n1CC(O)c1ccccc1 (stereo not drawn) | -14%
Cc1[nH]c(=O)c(C(=O)/C=C/c2ccccc2)c2c1CCCC2 | 64.9% (active)
CC(=O)c1ccc(OC(=O)N2CCOCC2)cc1 | -9.63%
CCOC(=O)c1[nH]cnc1C(=O)NC1CCCCC1 | -23%
Cc1c(CN2CCC(CO)(CCOc3ccccc3)CC2)[nH]c2ccc(Cl)cc12 | -36.5%
O=C(Nc1cc(Br)ccc1F)c1nc[nH]c1C(=O)NCc1ccccc1 | 16.5%
CCCOc1ccc(Cc2c(O)nc(N)[nH]c2=O)cc1C | 1.06%
Cc1ccc(CC(=O)Nc2ccc(OC(F)F)c(Cl)c2)cc1C | 1.82%
CCCNC(=O)C1(C)CCCN(C(=O)c2cccc(OC(C)=O)c2C)C1 (stereo not drawn) | -10.9%
CC1(C)CC(N2CCN(C(c3ccccc3)c3ccccc3)CC2)=CC(=[N+]2CCCCC2)C1 | 80% (active)
CCN(CC(=O)Nc1c(F)cccc1F)C(=O)CN1c2cccc3cccc(c23)S1(=O)=O | -23.2%
O=C(O)CCc1cccnc1 | -1.19%
Cc1c(CN2CCC(n3nccc3NC(=O)CCc3ccccc3)CC2)cnn1C | 23.5%
CN(C)CC(C)(C)CNC(=O)c1cc(Br)cc(Br)c1O | -17%
CC(C)(CSc1nncn1/N=C/c1ccco1)NS(=O)(=O)c1ccc(Cl)cc1 | 0.37%
